High-throughput results (PubChem BioAssay)
Shown are actives, neighbours in structure and some others; about 4.8% of the full set was active somewhere.
hcDAF-12 act: H. contortus DAF-12 activation, primary screen | AID 652067 | HEK293 hcDAF-12 lit1-tk-luc reporter, luminescence; 0% DMSO, 100% Δ7-dafachronic acid | actives 1.4% (n = 370,000) | activation, % at 6.8 µM;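 active = activation above the mean of all tested compounds plus 3 SD, cut at about 5.5% in these data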;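 also: 100% = response to 3 µM Δ7-dafachronic acid high control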
SMARCA2 activ: SMARCA2 function activation, primary screen. activation, % at 9.1 µM. MG213 cells, MMTV-luciferase reporter, dexamethasone, overnight. actives 1% (n = 370,000); in the data active = activation above about 7.8%;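 also: 0% = vehicle wells and 100% = reference activator wells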
ssDAF-12 act: activates DAF-12 receptor from parasite S. stercoralis; HEK293 ssDAF-12/GRIP1 lit1-tk-luc reporter, luminescence; % of 3 µM dafachronic acid response; actives 1% (n = 370,000); activation, % at 6.8 µM;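 active = activation above the mean over all tested compounds plus 3 SD, cut at about 0.9% in these data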;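 also: 0% = DMSO-only wells and 100% = 3 µM delta7-dafachronic acid wells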
DAX1 inh-1: DAX1 (NR0B1) inhibition, primary screen. inhibition, % at 6.8 µM. actives 1.1% (n = 370,000). HEK293T StAR-luciferase reporter, SF-1/DAX-1 repression relief. AID 652010;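 active = inhibition above the mean over all tested compounds plus 3 SD, cut at about 3.6% in these data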;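 also: 0% = DAX-1 cells with DMSO and 100% = cells lacking DAX-1 with DMSO; higher inhibition means more luminescence from relief of DAX-1 repression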
hgDAF12 agonist: hgDAF-12 agonism, primary luciferase screen; HEK293 GAL4-hgDAF12 UAS-luciferase reporter, agonist luminescence; normalized to butyrate control; activation, % at 6.8 µM; actives 1.8% (n = 370,000); AID 687014;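 active = activation above a cutoff set at the mean of all screened compounds plus 3 SD, cut at about 10% in these data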;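 also: 0% = DMSO wells and 100% = sodium butyrate wells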
DAX1 inh-2: inhibits human nuclear receptor DAX1 | P51843 | HEK293 Gal4-DAX1 luciferase reporter, luminescence | inhibition, % at 6.75 µM | actives 0.99% (n = 340,000) | AID 504766;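 active = inhibition above the mean over all tested compounds plus 3 SD, cut at about 4.2% in these data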;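 also: 0% = DAX1-transfected cells with DMSO and 100% = empty-vector control cells with DMSO; inhibition shows as a rise in luminescence from relieved DAX1 repression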
Target sequence (P51843 207-470 limits assumed): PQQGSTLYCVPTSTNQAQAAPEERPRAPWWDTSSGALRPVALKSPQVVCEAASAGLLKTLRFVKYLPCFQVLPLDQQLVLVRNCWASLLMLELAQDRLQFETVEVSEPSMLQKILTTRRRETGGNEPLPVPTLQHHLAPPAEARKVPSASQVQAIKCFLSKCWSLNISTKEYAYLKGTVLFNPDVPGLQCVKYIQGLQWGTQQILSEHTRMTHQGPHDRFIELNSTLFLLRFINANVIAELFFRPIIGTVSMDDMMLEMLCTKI
Numbers without * were called inactive; nt = not tested or not shown.

SMILES	hcDAF-12 act	SMARCA2 activ	ssDAF-12 act	DAX1 inh-1	hgDAF12 agonist	DAX1 inh-2
O=C(COc1ccccc1[N+](=O)[O-])Nc1ccc2c(c1)CCC2	2	1	-1	4.5*	10	2
O=S1(=O)CCC(NCC2CCCO2)C1 (centres undefined)	-1	0	-2	-1	-1	7.4*
O=C(NC1CCOC1)c1ccc(OC2CCN(CCc3ccccc3)CC2)cc1 (centres undefined)	0	-1	-1	0	2	1
Cn1cncc1C(=O)c1ccccc1	2	-1	1.1*	-1	0	2
CCOC(=O)c1ccc(NC(=O)c2nc[nH]c2C(=O)N2CCN(C(=O)OC(C)(C)C)CC2)cc1	-1	0	-1	0	-2	nt
COC(=O)CCN(C(=O)c1ccc2c(c1)OCO2)c1ccccn1	-1	0	-1	1	0	0
Cc1ccnc(NC(=O)CCC(=O)N(CC(=O)NC(C)(C)C)C2CCCC2)c1	-1	0	-1	-1	-1	0
CC(C)CN1CCC(=O)N(CCOc2ccccc2)CC1	2	4	0	1	3	4.3*
OC[C@H]1O[C@H](OCc2ccccc2)[C@H](O[C@@H]2OC[C@@H](O)[C@H](O)[C@H]2O)[C@@H](O)[C@@H]1O	-2	1	-1	1	3	6.3*
CCc1ccc(/C(C)=N\Nc2ccc([N+](=O)[O-])cc2)cc1	1	2	0	0	6	4.3*
Cc1ccc(NCC(O)C(O)C(O)CO)c(N=Nc2ccccc2)c1C (centres undefined)	-1	-3	-1	0	-1	0
O=C(CNC(=O)c1ccc(Br)cc1)c1ccc(Br)cc1	0	-2	-1	0	-1	-2
COc1ccc2oc(C(=O)OC/C(O)=C(\C#N)c3nc4ccccc4[nH]3)c(C)c2c1	1	-2	-1	0	-2	1
COc1ccc2nc(NC(=O)CSc3nnc(N)s3)sc2c1	0	-1	-1	1	-1	-1
O=S(=O)(c1c(Cl)sc(Cl)c1Br)N1CCCC1	-1	3	1.5*	0	-1	0
O=C(COC(=O)c1ccc2ccccc2n1)c1ccccc1	4	-4	1.3*	0	1	0
O=c1oc2ccccc2cc1-c1ccccc1	0	4	0	1	6	6.0*
O=C(NCCCn1ccnc1)c1cc(-c2cccc(O)c2)on1	1	0	0	1	10	4.7*
O=c1oc2ccccc2cc1NCc1ccccc1O	2	1	0	1	9	4.2*
CC(C)CC(=O)N/C(N)=N/c1nc2ccccc2o1	3	4	-1	2	9	5.3*
CC(NC(=O)NC12CC3CC(CC(C3)C1)C2)C1CCCO1 (centres undefined)	0	-1	0	1	3	7.2*
O=C(NCCc1ccc(Cl)cc1)c1ccc2c(c1)OCCO2	5	0	0	2	11*	1
O=C(CN1C(=O)COc2ccccc21)N(Cc1cccnc1)Cc1cccc(F)c1	0	-3	-1	-1	1	0
OC1CCN(Cc2cccc3ccccc23)CC1	-1	-2	-1	0	2	5.0*
COCc1ccc(C(=O)Nc2ccccc2C(=O)NCc2cccnc2)cc1	0	0	-1	-1	0	1
SMILES	hcDAF-12 act	SMARCA2 activ	ssDAF-12 act	DAX1 inh-1	hgDAF12 agonist	DAX1 inh-2
C[C@@H]1ON(C)[C@H]2C[C@H]3c4cc(N5CCN(C)CC5)ccc4CCN3C[C@@H]12	1	3	-1	1	8	nt
CCOC(=O)/C(C#N)=C/Nc1ccccc1OC(F)(F)F	-1	-1	1.5*	-1	2	nt
Cc1ccc(-c2ccc(NC(=O)C3C4C=CC(C4)C3C(=O)O)cc2)o1 (centres undefined)	1	2	-1	1	13*	0
COc1cccc(-c2nc(NCc3cccnc3)c3ccccc3n2)c1O	5.9*	-1	0	0	3	0
COc1ccc(C(N)=S)cc1	-2	-1	-1	0	-1	4.3*
COc1ccc(/C=N/NC(=O)c2cccs2)c2ccccc12	3	4	0	1	11*	4
CCn1c(SCC(=O)N2CC(=O)Nc3ccccc32)nnc1-c1ccoc1C	-1	-1	-1	-1	2	0
CN(CCOc1ccc(Cl)cc1)CC(O)c1ccccc1 (centres undefined)	0	0	-1	0	1	4.3*
COc1ccccc1CN(C)C[C@@H]1OCc2cnnn2CCCC(=O)N([C@H](C)CO)C[C@H]1C	1	-4	0	1	-1	4.2*
O=C1/C(=C\c2ccco2)CCC/C1=C\c1ccco1	4	16*	0	1	2	0
CCOC(=O)C(=O)Nc1nnc(CCc2ccccc2)s1	-1	7.8*	-1	0	0	1
COc1ccc(CCNC(=O)C2CCN(C(=O)c3cccs3)CC2)cc1	1	-1	-2	0	0	-2
COc1ccccc1-c1cc(-c2cc(Cl)ccc2O)n[nH]1	2	-3	-1	0	3	0
Cc1nc2ccccc2n1C(=O)c1ccc(Cl)cc1[N+](=O)[O-]	5.8*	0	-1	0	-1	0
[S-]c1nnc(-c2ccc(Br)cc2)n1-c1ccccc1.[Zn+2]	2	0	0	0	2	1
COC(=O)[C@]12C[C@H](CC(=O)NCc3cccs3)C(=O)N(Cc3ccc(Cl)cc3Cl)C1=C[C@H](COCc1ccccc1)O[C@@H]2C	1	-5	-1	-1	-2	nt
NC(=O)N/N=C/c1ccc(-n2nncc2-c2ccc(Cl)cc2)cc1	-2	-1	-1	-1	1	0
COc1ccccc1C=NN=C(N)C(N)=NN=Cc1ccccc1OC	0	-2	0	-1	2	-1
COc1ccc(Nc2ccc(C(=O)O)cc2[N+](=O)[O-])cc1	-2	1	-1	0	0	2
Cc1oc(-c2ccoc2)nc1CN(CC1CCC(=O)N1)C(C)C (centres undefined)	2	-4	-1	0	1	1
COc1oc(-c2ccccc2)nc1C(F)(F)F	-1	-1	0	1	0	4.3*
CCOC(=O)/C(=N\Nc1cc(Cl)ccc1Cl)N1CC(C)OC(C)C1 (centres undefined)	-1	0	-2	0	4	0
Cc1ccc(CNC(=O)CSCc2ccccc2F)cc1	-1	1	-1	2	13*	1
O=C(NNC(=O)c1cc(-c2ccncc2)nc2ccccc12)c1ccccc1F	4	5	-1	2	4	2
